Records with an inconclusive call do not appear. Calls of active or inactive are those of the source. Calls come from the whole dose curve; as a rule, active = well fitted curve in the direction sought with a large enough effect; inconclusive = small, poorly fitted or top-dose-only effect, or another doubt; inactive = no such curve, though single readings can be large; an effect the other way counts as inactive or inconclusive.
How the values were obtained:
[1] = qHTS of pediatric cancer cell lines to identify multiple opportunities for drug repurposing: Primary screen for TC32 cells (AID 1347089); conditions: TC32 Ewing sarcoma viability, CellTiter-Glo luminescence, 48 h; series mostly up to 45.8 µM; note: nearly all actives have a fitted effect of over 60% in size
Summary of the method: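 In the primary qHTS, MIPE compounds were tested at 11 concentrations (0.78 nM to 46 µM) and NPC compounds at 8 (0.59 nM to 46 µM) on TC32 cells for 48 h. CellTiter-Glo luminescence gave viability.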

[2] = qHTS of pediatric cancer cell lines to identify multiple opportunities for drug repurposing: Primary screen for A673 cells (AID 1347092); conditions: A673 Ewing sarcoma viability, CellTiter-Glo ATP luminescence, 48 h; series mostly up to 46 µM; note: nearly all actives have a fitted effect of over 45% in size
Summary of the method: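 48 h compound exposure, A673, 500-1,000 cells/well, 37 degrees C/5% CO2. MIPE: 11-point, 0.78 nM-46 µM; NPC: 8-point, 0.59 nM-46 µM (final). Readout CellTiter-Glo luminescence after 15 min RT.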

[3] = qHTS of pediatric cancer cell lines to identify multiple opportunities for drug repurposing: Primary screen for SK-N-MC cells (AID 1347093); conditions: SK-N-MC viability, CellTiter-Glo luminescence, 48 h; series mostly up to 46 µM
Summary of the method: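 Metabolically active cells were quantified by ATP-dependent luminescence (CellTiter-Glo, 15 min at room temperature) following 48 h treatment. Cells had been plated at 500-1,000 per well and settled for 5 h beforehand.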

[4] = qHTS of pediatric cancer cell lines to identify multiple opportunities for drug repurposing: Primary screen for BT-37 cells (AID 1347094); conditions: BT-37 viability, CellTiter-Glo luminescence, 48 h; series mostly up to 57.3 µM
Summary of the method: (§1)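 Cells seeded at 500-1,000 cells/well in growth media, rested 5 hours at 37 degrees C, 5% CO2, then dosed; MIPE compounds at 11-point (from 0.78 nM) and NPC at 8-point (from 0.59 nM) final concentrations. Viability by CellTiter-Glo luminescence after 48 hours.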

[5] = qHTS of pediatric cancer cell lines to identify multiple opportunities for drug repurposing: Primary screen for NB-EBc1 cells (AID 1347095); conditions: NB-EBc1 neuroblastoma viability, CellTiter-Glo luminescence, 48 h; series mostly up to 46 µM
Summary of the method: as §1

[6] = qHTS of pediatric cancer cell lines to identify multiple opportunities for drug repurposing: Primary screen for U-2 OS cells (AID 1347096); conditions: U-2 OS viability, CellTiter-Glo luminescence, 48 h; series mostly up to 46 µM; note: nearly all actives have a fitted effect of over 50% in size
Summary of the method: (§2)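 Cells (500-1,000/well) rested 5 h, then received compounds for 48 h; metabolically active cells were measured by CellTiter-Glo luminescence. Final concentrations spanned up to 46 µM (MIPE, 11-point) or 0.59 nM-46 µM (NPC, 8-point) in primary screens, 11-point in follow-ups.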

[7] = qHTS of pediatric cancer cell lines to identify multiple opportunities for drug repurposing: Primary screen for Saos-2 cells (AID 1347097); conditions: Saos-2 viability, CellTiter-Glo ATP luminescence, 48 h; series mostly up to 46 µM; note: nearly all actives have a fitted effect of over 40% in size
Summary of the method: as §1

[8] = qHTS of pediatric cancer cell lines to identify multiple opportunities for drug repurposing: Primary screen for SJ-GBM2 cells (AID 1347091); conditions: SJ-GBM2 viability, CellTiter-Glo luminescence, 48 h; series mostly up to 46 µM
Summary of the method: (§3)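 Cell viability, CellTiter-Glo luminescence; 500-1,000 cells/well, 8- or 11-point titration, 48 h compound exposure at 37 degrees C, 5% CO2. Controls: DMSO neutral, bortezomib 2.3 µM final as positive.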

[9] = qHTS of pediatric cancer cell lines to identify multiple opportunities for drug repurposing: Primary screen for SK-N-SH cells (AID 1347098); conditions: SK-N-SH viability, CellTiter-Glo luminescence, 48 h; series mostly up to 57 µM; note: nearly all actives have a fitted effect of over 65% in size
Summary of the method: as §2

[10] = qHTS of pediatric cancer cell lines to identify multiple opportunities for drug repurposing: Primary screen for DAOY cells (AID 1347090); conditions: DAOY medulloblastoma viability, CellTiter-Glo luminescence, 48 h; series mostly up to 46 µM; note: nearly all actives have a fitted effect of over 55% in size
Summary of the method: as §3

Measured: Potency
Potency is the fitted concentration of half-maximal effect.

c1cc(OCCN2CCCCC2)cc(-c2n[nH]c3ccc(-c4ncn[nH]4)cc23)c1
inactive: [1] | [5] | [6] | [7]
active: [2] 9.35 µM | [3] 16.6 µM | [4] 19.3 µM

COc1ccc(C=CC(=O)Nc2ccccc2C(=O)O)cc1OC
inactive: [1] | [8] | [4] | [6]

CO[C@H]1/C=C\O[C@@]2(C)Oc3c(C)c(O)c4c(O)c(c5c(nc6cc(C)ccn65)c4c3C2=O)NC(=O)C(C)=CC=C[C@H](C)[C@H](O)[C@@H](C)[C@@H](O)[C@@H](C)[C@H](OC(C)=O)[C@H]1C
inactive: [1] | [8] | [4] | [5] | [9]

C[C@@H](NC(=O)c1ncnc(N)c1Cl)c1ncc(C(=O)Nc2cc(C(F)(F)F)c(Cl)cn2)s1
active: [2] 18.7 µM | [3] 16.6 µM | [5] 14.8 µM | [9] 19.2 µM
inactive: [1] | [6]

CNC(=O)[C@H](Cc1ccccc1)NC(=O)[C@H](CC(C)C)[C@H](CSc1cccs1)C(=O)NO
inactive: [1] | [8] | [5] | [6]

C[C@@H](O[C@H]1OCCN(Cc2n[nH]c(=O)[nH]2)[C@@H]1c1ccc(F)cc1)c1cc(C(F)(F)F)cc(C(F)(F)F)c1
inactive: [1] | [6]
active: [8] 23.5 µM | [4] 27.3 µM | [5] 23.5 µM | [7] 26.4 µM

NC(=O)c1ccc(N(C(N)=O)c2c(F)cccc2F)nc1-c1ccc(F)cc1F
inactive: [1] | [8] | [4] | [5] | [6] | [7]

COc1cc2ncnc(Nc3cc(Br)c(O)c(Br)c3)c2cc1OC
inactive: [1] | [6]
active: [2] 0.0118 µM | [3] 0.0066 µM | [7] 20.9 µM

Cc1cnc(Nc2cccc(CN3CCOCC3)c2)nc1Nc1cccc(S(=O)(=O)NC(C)(C)C)c1
active: [2] 5.9 µM | [3] 2.64 µM | [5] 4.18 µM | [6] 14.8 µM | [7] 5.26 µM
inactive: [1]

C[C@]12CC[C@@H]3c4ccc(O)cc4CC[C@H]3[C@H]1[C@@H](O)[C@@H](O)[C@H]2O
inactive: [1] | [8] | [4] | [5] | [6]

O=C1Nc2ccc(I)cc2C1=Cc1cc(Br)c(O)c(Br)c1
inactive: [1] | [4] | [6] | [7] | [9]
active: [2] 14.8 µM | [3] 8.33 µM

COc1cc2ncn(-c3cc(OCc4ccccc4S(C)(=O)=O)c(C#N)s3)c2cc1OC
inactive: [1] | [4] | [5] | [6]
active: [2] 23.5 µM | [3] 13.2 µM

CC(C)C[C@H](NC(=O)c1cc2ccccc2s1)C(=O)N1CCN(C(=O)[C@H](CO)NS(=O)(=O)c2ccc(Cl)cc2Cl)CC1
inactive: [1]
active: [2] 23.5 µM | [3] 10.5 µM | [4] 15.3 µM | [5] 26.4 µM | [7] 14.8 µM

C#CCN(C)CC1=Cc2ccccc2Oc2ccccc21
inactive: [1] | [8] | [4] | [6] | [9]

CN(C)CCOc1ccc(-c2nc(-c3ccc4c(c3)CCC4=NO)c(-c3ccncc3)[nH]2)cc1
active: [8] 23.5 µM | [4] 30.6 µM | [7] 23.5 µM | [9] 24.1 µM
inactive: [1] | [5]

CC(C)[C@H](O)C(=O)N[C@@H](C)C(=O)N[C@@H]1C(=O)N(C)CCc2ccccc21
active: [3] 18.7 µM
inactive: [1] | [4] | [6] | [9]

CN(C)S(=O)(=O)c1ccc2c(c1)C(=Cc1cc3c([nH]1)CCCC3)C(=O)N2
active: [3] 3.72 µM | [9] 3.83 µM
inactive: [1] | [6]

Cc1cc(C(C)Nc2ccccc2)c2nc(N3CCOCC3)cc(=O)n2c1 (configuration not stated)
inactive: [1] | [6]
active: [3] 0.132 µM

COc1ccc2ccc(=O)oc2c1CC=C(C)C
inactive: [1] | [9]
active: [3] 9.35 µM | [7] 18.7 µM

O=C1NC(=O)C(c2cnc3ccccn23)=C1c1cn2c3c(cccc13)CN(C(=O)N1CCOCC1)CC2
inactive: [6]
active: [10] 0.0235 µM | [8] 0.0235 µM | [3] 0.0235 µM | [4] 19.3 µM | [5] 0.0166 µM

CC(C)c1onc(-c2c(Cl)cccc2Cl)c1COc1ccc(C=Cc2cccc(C(=O)O)c2)c(Cl)c1
active: [3] 16.6 µM
inactive: [1] | [6] | [7]

OC[C@H]1O[C@@H](OCCc2ccc(O)cc2)[C@H](O)[C@@H](O)[C@H]1O
inactive: [1] | [4] | [6]
active: [3] 26.4 µM

Cc1ccc2c(=O)c3cccc(CC(=O)O)c3oc2c1C
active: [10] 14.8 µM | [2] 9.35 µM | [3] 16.6 µM | [9] 24.1 µM
inactive: [8] | [6]

Oc1cc(O)cc(C=Cc2ccc(O)c(O)c2)c1
active: [2] 18.7 µM | [3] 5.26 µM | [5] 4.18 µM | [7] 5.26 µM
inactive: [10] | [8] | [6]

COc1c(C)c2c(c(O)c1CC=C(C)CCC(=O)O)C(=O)OC2
inactive: [7]
active: [1] 5.23 µM | [3] 1.18 µM | [4] 1.53 µM | [5] 0.743 µM

NC(=O)c1nnn(Cc2cc(Cl)c(C(=O)c3ccc(Cl)cc3)c(Cl)c2)c1N
active: [3] 23.5 µM | [7] 23.5 µM | [9] 30.4 µM
inactive: [1] | [6]

O=C(O)Cc1cccc(OCCCN(Cc2cccc(C(F)(F)F)c2Cl)CC(c2ccccc2)c2ccccc2)c1
inactive: [6] | [7]
active: [10] 14.8 µM | [8] 23.5 µM | [2] 23.5 µM | [3] 6.62 µM | [4] 27.3 µM | [9] 19.2 µM

C[C@@H]1[C@H](C)CC[C@]2(C(=O)O)CC[C@]3(C)C(=CC[C@@H]4[C@@]5(C)CC[C@H](O)C(C)(C)[C@H]5CC[C@]43C)[C@@H]12
active: [1] 19 µM | [3] 0.429 µM | [5] 13.6 µM | [7] 9.59 µM | [9] 17.5 µM
inactive: [4] | [6]

Cc1nc(NC(=O)N2CCC[C@@H]2C(N)=O)sc1-c1csc(C(C)(C)C)n1
active: [10] 14.8 µM | [8] 4.18 µM | [2] 2.96 µM | [3] 0.235 µM | [5] 4.69 µM | [7] 11.8 µM | [9] 15.2 µM

CCOc1ccccc1N=Nc1c(C)[nH]n(-c2nc(-c3ccccc3)cs2)c1=O
inactive: [1] | [4] | [6]
active: [3] 0.209 µM

c1ccc(CNc2nc(N3CCOc4ccccc43)nc3c2CCCC3)cc1
active: [8] 23.5 µM
inactive: [10] | [2] | [6]

CC[C@H]1OC(=O)[C@H](C)[C@@H](O[C@H]2C[C@@](C)(OC)[C@@H](O)[C@H](C)O2)[C@H](C)[C@@H](O[C@@H]2O[C@H](C)C[C@H](N(C)C)[C@H]2O)[C@](C)(O)C[C@H](C)C(=NOCOCCOC)[C@H](C)[C@@H](O)[C@]1(C)O
active: [3] 16.6 µM | [9] 30.4 µM
not listed: [1]
inactive: all other assays above

CC1(COc2ccc3c(c2)ncn3-c2ccc3cccc(N4CCC(N)CC4)c3n2)COC1
active: [10] 0.0469 µM | [8] 5.26 µM | [3] 0.001 µM | [4] 0.001 µM | [5] 0.001 µM | [6] 29.6 µM | [7] 16.6 µM
inactive: [9]

COc1cc2c(cc1OC)CC(=O)N(CCCN(C)C[C@H]1Cc3cc(OC)c(OC)cc31)CC2
active: [3] 14.8 µM
inactive: [1] | [6] | [7]

CCOC(=O)N1CCN([N+]([O-])=NOc2cc(ON=[N+]([O-])N3CCN(C(=O)OCC)CC3)c([N+](=O)[O-])cc2[N+](=O)[O-])CC1
active: [8] 14.8 µM | [5] 5.9 µM
not listed: [1]
inactive: all other assays above

Reference: PubChem BioAssay (NCATS)
